# High-throughput results: PubChem, National Center for Advancing Translational Sciences (NCATS)
# FLuc inh: Firefly luciferase inhibition profiling of diverse chemical library using quantitative high-throughput screening; Luciferin 4-monooxygenase (Photinus pyralis), P08659; purified P. pyralis luciferase, luminescence, biochemical; Potency, µM (highest dose often 115 µM), hits mostly inhibitors; 76,000 compounds, 2.5% hits; further: nearly all actives have a fitted effect of over 65% in size
#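 Inhibitors were tested against purified firefly luciferase in a biochemical, low-substrate format (both substrates at 10uM) and luminescence measured with a CCD imager.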
# 3T3 cytotox: Cytotoxic Profiling in NIH 3T3 Cell Line of Diverse Libraries Using Quantitative High-Throughput Screening; NIH 3T3 viability, CellTiter-Glo ATP luminescence, 48-72 h; Potency, µM (highest dose often 96.7 µM), inactives show at the top dose activity change, negative = cytotoxicity, hits mostly inhibitors; 94,000 compounds, 4.3% hits; further: nearly all actives have a fitted effect of over 55% in size
#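 ATP-dependent luminescence (CellTiter-Glo) served as the viability signal for NIH 3T3 cells treated with compound for 48 or 72 hr at 37 °C.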
# NPR1 antag: Natriuretic polypeptide receptor (hNpr1) antagonism - Primary qHTS; Atrial natriuretic peptide receptor 1 (Homo sapiens), P16066; HEK293 hNpr1 GloSensor cGMP, ANP-stimulated luminescence; Potency, µM (doses to about 46.3 µM), without a hit: at the top dose activity change, negative = inhibition, most hits filed as inhibitors; 76,000 compounds, 1.6% hits; calls by dose curve; further: nearly all actives have a fitted effect of over 60% in size
#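 HEK293 cells stably expressing human Npr1 and cGMP GloSensor pGS-40F, loaded 2 h with 2% GloSensor reagent, given compound 30 min at room temperature. Luminescence read before and 20 min after 0.1 nM hNppA.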
# GPT2 inh: Primary qHTS assay for inhibitors of Glutamate pyruvate transaminase 2 (GPT2). 100,000 compounds, 0.25% hits. AID 1671188, 2021. Alanine aminotransferase 2 (Homo sapiens), Q8TD30. Recombinant GPT2, coupled pyruvate oxidase/HRP Amplex Red fluorescence. Potency, µM (series often up to 57.7 µM), for the others: at the highest dose activity change, negative = inhibition, usual class: inhibitors; further: nearly all actives have a fitted effect of over 60% in size
# Target sequence (Q8TD30 whole entry, looked up): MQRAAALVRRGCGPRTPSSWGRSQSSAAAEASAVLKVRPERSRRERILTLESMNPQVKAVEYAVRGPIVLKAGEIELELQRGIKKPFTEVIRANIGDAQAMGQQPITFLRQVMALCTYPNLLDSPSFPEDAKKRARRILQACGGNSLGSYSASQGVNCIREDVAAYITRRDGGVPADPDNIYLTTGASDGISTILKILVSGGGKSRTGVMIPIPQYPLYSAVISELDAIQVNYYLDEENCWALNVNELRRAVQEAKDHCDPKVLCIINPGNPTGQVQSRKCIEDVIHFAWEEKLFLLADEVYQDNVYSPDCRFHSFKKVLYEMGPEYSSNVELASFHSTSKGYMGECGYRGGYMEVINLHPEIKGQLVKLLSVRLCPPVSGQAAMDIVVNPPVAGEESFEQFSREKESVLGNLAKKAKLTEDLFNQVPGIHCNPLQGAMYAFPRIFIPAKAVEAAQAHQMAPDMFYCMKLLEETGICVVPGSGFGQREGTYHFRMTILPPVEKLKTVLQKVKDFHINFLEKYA
#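 Recombinant GPT2 (10ng/uL) with 250uM a-KG and 2mM L-alanine, 30 min at room temperature, in HEPES pH 7.5 buffer. Pyruvate detected by pyruvate oxidase/HRP/Amplex Red fluorescence after 30 min in the dark; AOA (50uM) as positive control.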
# HEK293 tox: Cytotoxic Profiling in HEK 293 Cell Line of Diverse Libraries Using Quantitative High-Throughput Screening; 94,000 compounds, 6.6% hits; Potency, µM (titrated, usually from 115 µM), for inactives: top-dose activity change, negative = cytotoxicity, hits mostly inhibitors; HEK 293 viability, ATP luminescence (CellTiter-Glo), 48-72 h; further: nearly all actives have a fitted effect of over 60% in size
#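 Pintool-delivered compounds were incubated with HEK 293 cells (250 cells/well) at 37 degree Celsius for 48 or 72 hr. ATP-dependent luminescence (CellTiter-Glo) then reported remaining viable cells.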
# * marks the source's active call; other numbers are inactive results; i = inactive; ? = inconclusive; · = not tested or not shown; [ ] = dose if it differs, or a comment. Shown are actives, neighbours in structure and some others; about 10% of the full set was active somewhere. Unless noted, the call rests on the fitted dose curve; in most records, active means well fitted curve in the direction sought with a large enough effect; inconclusive means small, poorly fitted or top-dose-only effect, or another doubt; inactive means no such curve, though single readings can be large; an effect the other way counts as inactive or inconclusive. On the % scale 0 is the no-effect control and ±100 the full control effect; potency means the concentration at half of the fitted maximal effect.
SMILES,FLuc inh,3T3 cytotox,NPR1 antag,GPT2 inh,HEK293 tox
COc1ccc(C(=O)NC2CCCN(Cc3ccc(-c4cc(C)cc(C)c4)cc3)C2)cc1 (stereo not drawn),·,-12.2%,·,2.6%,-17.1%
NCCCCC(=O)N1CCOc2c(O)cc(-c3csc4ccccc34)cc2C1,i,39.8µM*,-29.0%,-6.3%,31.6µM*
O=C(NCCc1ccccc1)Nc1cccc(-c2ccc(N3CCCCC3)nn2)c1,0.251µM*,-26.8%,8.91µM*,-9.9%,?
COc1ccc(NC(=O)c2cccc3c2CCN3C(=O)Nc2ccc(F)cc2)cc1,?,-11.8%,1.6%,i,?
Cc1ccccc1Oc1ncccc1CNC(=O)CCc1c(C)nn(C)c1C,i,-17.6%,-2.8%,i,-12.2%
COc1ccc(CCC(=O)N2CCC3(CC2)C(=O)N(C)c2ccccc23)cc1,i,-21.4%,-10.1%,-11.0%,?
COc1cccc([S+](=O)([O-])N2CCCC3(CC(c4cccnc4)=NO3)C2)c1 (stereo not drawn),·,2.5%,·,1.9%,4.4%
COc1ccnc(N2CC[C@H](c3nnc(-c4ccc(C)cc4)o3)C2)n1,?,?,-3.0%[70.6 µM],-2.5%[88.5 µM],100µM*
COc1ccc(Nc2ncc(-c3ccccc3OC)c3c2OCC3)cn1,31.6µM*,?,?,i,?
CCOc1cc(-c2noc(-c3ncn4c3COC(c3ccc(F)cc3)C4)n2)ccc1OC (stereo not drawn),i,25.1µM*,-2.1%,2.5%,22.4µM*
CC(C)(C)c1csc(NC(=O)C2CC(=O)N(c3n[nH]c4cccc(F)c34)C2)n1 (stereo not drawn),i,?,-17.6%,i,44.7µM*
CC1(C)CC[C@]2(C(=O)O[C@@H]3O[C@H](CO)[C@@H](O)[C@H](O)[C@H]3O)CC[C@]3(C)C(=CCC4[C@@]5(C)C[C@@H](O)[C@H](O)[C@@](C)(CO)C5[C@H](O)C[C@]43C)C2[C@@H]1O (stereo partly drawn),·,·,·,3.8%[17.1 µM],·
Cc1cccc(C(=O)N2CCC(Oc3ccccc3F)(C(=O)O)CC2)c1,i,-0.5%,3.6%,i,i
O=C(Nc1ccc(Oc2ccccc2)cc1)N[C@H]1CO[C@H]2[C@@H]1OC[C@H]2OC(=O)Nc1cccc(C(F)(F)F)c1,i,-34.5%,-14.7%,-9.5%,-32.1%
CNC(=O)c1cc(C2CC2)nc2c1c(C1CCN([S+](=O)([O-])c3ccc(C)cc3)C1)nn2C (stereo not drawn),·,-25.1%,·,·,?
Cc1nn2c(c1-c1ccccc1OCc1ccccc1)N(C(=O)C(C)C)CCC2,i,89.1µM*,-1.0%[70.6 µM],-8.6%[88.5 µM],31.6µM*
CC1CCC2(CC1)OCC(C(=O)NCc1ccccc1)N2C(=O)c1ccc(Cl)c(Cl)c1 (stereo not drawn),i,20µM*,0.4%,-8.5%,?
Cc1ccccc1-c1cc(C(=O)NCC[S+](C)(=O)[O-])c2c(c1)N(C)CCO2,i,?,-9.7%[70.6 µM],-13.8%[88.5 µM],?
COc1ccccc1CNC(=O)C1CCCN1Cc1cccc(-c2ccc(C)c(Cl)c2)c1 (stereo not drawn),·,39.8µM*,·,·,39.8µM*
